# According to PubChem BioAssay (Tox21):
# Several values for one entry are separate records, joined by “and”; a condition that tells them apart may be missing. Equal entries are not always repeated. Inconclusive results are not listed. Where a call stands in place of a potency, no number is given. Where a structure was tested more than once in an assay, its records may differ in their call. Activity calls are given as the source filed them. Unless noted, calls come from the whole dose curve; as a rule, active = well fitted curve in the direction sought with a large enough effect in the repeat runs; inconclusive = weak or mixed curves; inactive = no such curve, though single readings can be large; an effect the other way counts as inactive or inconclusive.
# Assays:
# [1] = qHTS assay to identify small molecule antagonists of the thyroid receptor (TR) signaling pathway - cell viability counter screen (AID 743064); note: nearly all actives have a fitted effect of over 50% in size; note: potency is the fitted concentration of half-maximal effect
# Outline: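 GH3.TRE-Luc rat pituitary cells dosed after 4 hr plating, co-stimulated with T3 at 1 nM final, incubated 23.5 h at 37 C. Viability measured in the same wells by CellTiter-Fluor fluorescence after 30 min further at 37 C.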
# [2] = qHTS assay to identify small molecule antagonists of the thyroid receptor (TR) signaling pathway (AID 743065); note: nearly all actives have a fitted effect of over 55% in size; note: potency is the fitted concentration of half-maximal effect
# Outline: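 GH3.TRE-Luc rat pituitary cells carrying two TR response elements driving luciferase were plated for 4 h, given compound plus 1 nM T3 (final), and incubated 23.5 h at 37 C. ONE-Glo luminescence measured reporter inhibition; CellTiter-Fluor fluorescence tracked cytotoxicity.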
# [3] = system: thyroid hormone receptor (rat, GH3 cells); assay: qHTS assay to identify small molecule agonists of the thyroid receptor (TR) signaling pathway (AID 743066; calls by dose curve)
# [4] = qHTS assay to identify small molecule antagonists of the estrogen receptor alpha (ER-alpha) signaling pathway - cell viability counter screen (AID 743074; calls by dose curve;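 note: HEK293 cells carrying ER-alpha-UAS-bla reporter stimulated with 17beta-estradiol; nearly all actives have a fitted effect of over 45% in size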)
# [5] = molecular target: Estrogen receptor (Homo sapiens) (UniProt P03372); assay: qHTS assay to identify small molecule agonists of the estrogen receptor alpha (ER-alpha) signaling pathway (AID 743075; calls by dose curve;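 note: HEK293 GripTite cells with ER-alpha and UAS-driven beta-lactamase reporter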; note: potency is the fitted concentration of half-maximal effect)
# Sequence of Estrogen receptor (Homo sapiens) (P03372 whole entry, looked up): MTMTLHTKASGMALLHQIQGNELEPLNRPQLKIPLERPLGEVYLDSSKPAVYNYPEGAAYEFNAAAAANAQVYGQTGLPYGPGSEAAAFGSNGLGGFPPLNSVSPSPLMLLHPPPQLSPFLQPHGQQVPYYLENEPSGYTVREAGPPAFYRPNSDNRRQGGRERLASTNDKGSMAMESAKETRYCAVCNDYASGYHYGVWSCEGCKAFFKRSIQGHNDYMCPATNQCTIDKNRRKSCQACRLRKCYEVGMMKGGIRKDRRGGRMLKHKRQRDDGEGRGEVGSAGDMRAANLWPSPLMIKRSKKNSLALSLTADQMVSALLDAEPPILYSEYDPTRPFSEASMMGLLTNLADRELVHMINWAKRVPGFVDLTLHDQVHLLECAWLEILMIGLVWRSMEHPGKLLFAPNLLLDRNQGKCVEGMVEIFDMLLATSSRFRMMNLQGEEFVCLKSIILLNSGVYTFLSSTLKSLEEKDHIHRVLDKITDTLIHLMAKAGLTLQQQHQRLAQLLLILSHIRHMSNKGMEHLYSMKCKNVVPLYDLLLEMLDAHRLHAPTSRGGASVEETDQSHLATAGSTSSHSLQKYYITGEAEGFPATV
# [6] = molecular target: Estrogen receptor (Homo sapiens) (UniProt P03372); assay: qHTS assay to identify small molecule agonists of the estrogen receptor alpha (ER-alpha) signaling pathway using the BG1 cell line (AID 743079); note: nearly all actives have a fitted effect of over 20% in size
# [7] = qHTS assay to identify small molecule antagonists of the estrogen receptor alpha (ER-alpha) signaling pathway using the BG1 cell line (AID 743080; calls by dose curve; note: series mostly up to about 70 µM; nearly all actives have a fitted effect of over 25% in size)
# Outline: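 Antagonist mode: compounds in DMSO were pinned onto BG1-Luc-4E2 cells alongside 17beta-estradiol agonist, incubated 21.5 h, and ERE-driven luciferase measured with ONE-Glo. Cytotoxicity was multiplexed using CellTiter-Fluor fluorescence.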
# [8] = qHTS assay to identify small molecule antagonists of the estrogen receptor alpha (ER-alpha) signaling pathway using the BG1 cell line - cell viability counter screen (AID 743081);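 note: compound given together with 17beta-estradiol as the ER stimulus; nearly all actives have a fitted effect of over 45% in size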; note: potency is the fitted concentration of half-maximal effect
# Aromatase (Homo sapiens) = Aromatase (Homo sapiens) (UniProt P11511); assay: qHTS assay to identify aromatase inhibitors (AID 743083); note: series mostly up to about 70 µM; nearly all actives have a fitted effect of over 55% in size
# Sequence of Aromatase (Homo sapiens) (P11511 whole entry, looked up): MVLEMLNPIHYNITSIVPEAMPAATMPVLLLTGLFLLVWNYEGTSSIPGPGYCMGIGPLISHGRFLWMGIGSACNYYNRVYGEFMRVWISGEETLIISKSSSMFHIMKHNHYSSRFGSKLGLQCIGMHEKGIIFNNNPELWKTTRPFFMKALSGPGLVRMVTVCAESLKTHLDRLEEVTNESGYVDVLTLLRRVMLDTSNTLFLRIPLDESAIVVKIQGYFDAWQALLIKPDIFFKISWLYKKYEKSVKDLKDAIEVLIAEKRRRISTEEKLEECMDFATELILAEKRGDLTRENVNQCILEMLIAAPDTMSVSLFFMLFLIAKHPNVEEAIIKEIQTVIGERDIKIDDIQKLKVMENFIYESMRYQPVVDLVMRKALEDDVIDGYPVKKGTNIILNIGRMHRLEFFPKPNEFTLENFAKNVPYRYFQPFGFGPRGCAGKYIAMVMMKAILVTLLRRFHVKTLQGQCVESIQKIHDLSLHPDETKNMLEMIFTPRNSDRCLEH
# [9] = qHTS assay to identify aromatase inhibitors - cell viability counter screen (AID 743084);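 note: cells stimulated with testosterone during compound exposure; nearly all actives have a fitted effect of over 55% in size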; note: potency is the fitted concentration of half-maximal effect
# [10] = qHTS assay to identify small molecule antagonists of the peroxisome proliferator-activated receptor gamma (PPARg) signaling pathway - cell viability counter screen (AID 743194); note: nearly all actives have a fitted effect of over 55% in size
# Outline: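 PPARg-UAS-bla HEK293H cells were plated, rested 5 h at 37 C, then treated with compounds plus rosiglitazone (50 nM final) for 17 h at 37 C; viability was then read by CellTiter-Glo luminescence after 30 min at room temperature.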
# [11] = qHTS assay for small molecule agonists of the antioxidant response element (ARE) signaling pathway (AID 743202; active = well fitted activation curve with a large enough effect in the signal ratio in the repeat runs, not every such curve was filed as active; the % refers to the signal ratio; note: potency is the fitted concentration of half-maximal effect)
# Outline: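 Read-out: LiveBLAzer B/G FRET substrate fluorescence after 2 h at room temperature, following 16 h compound treatment at 37 C of HepG2 cells carrying an ARE-driven beta-lactamase reporter.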
# [12] = qHTS assay for small molecule agonists of the antioxidant response element (ARE) signaling pathway - cell viability counter screen (AID 743203; calls by dose curve; note: nearly all actives have a fitted effect of over 55% in size)
# Outline: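 ARE-bla HepG2 cells were plated, rested 5 h at 37C/5% CO2, then exposed to compounds in DMSO for 16 h. Viability was read as CellTiter-Glo luminescence after 30 min at room temperature, in the same wells as the ARE screen.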
# [13] = qHTS assay for small molecule activators of the heat shock response signaling pathway (AID 743210; active = well fitted activation curve with a large enough effect in the signal ratio in the repeat runs, with a control signal flat, not every such curve was filed as active; the % refers to the signal ratio; note: series mostly up to about 63 µM)
# Outline: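 HSE-bla HeLa cells (beta-lactamase reporter under heat shock response elements) were exposed to compounds for 5 h at 37 C, then loaded with LiveBLAzer B/G FRET substrate for 2.5 h at room temperature before fluorescence reading.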
# [14] = molecular target: Aryl hydrocarbon receptor (Homo sapiens) (UniProt P35869); assay: qHTS assay to identify small molecule that activate the aryl hydrocarbon receptor (AhR) signaling pathway (AID 743085); note: nearly all actives have a fitted effect of over 15% in size; note: potency is the fitted concentration of half-maximal effect;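 for activation: HG2L7.5c1 human HepG2 liver cells with stably integrated DRE-driven firefly reporter; series mostly up to about 70 µM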
# Sequence of Aryl hydrocarbon receptor (Homo sapiens) (P35869 whole entry, looked up): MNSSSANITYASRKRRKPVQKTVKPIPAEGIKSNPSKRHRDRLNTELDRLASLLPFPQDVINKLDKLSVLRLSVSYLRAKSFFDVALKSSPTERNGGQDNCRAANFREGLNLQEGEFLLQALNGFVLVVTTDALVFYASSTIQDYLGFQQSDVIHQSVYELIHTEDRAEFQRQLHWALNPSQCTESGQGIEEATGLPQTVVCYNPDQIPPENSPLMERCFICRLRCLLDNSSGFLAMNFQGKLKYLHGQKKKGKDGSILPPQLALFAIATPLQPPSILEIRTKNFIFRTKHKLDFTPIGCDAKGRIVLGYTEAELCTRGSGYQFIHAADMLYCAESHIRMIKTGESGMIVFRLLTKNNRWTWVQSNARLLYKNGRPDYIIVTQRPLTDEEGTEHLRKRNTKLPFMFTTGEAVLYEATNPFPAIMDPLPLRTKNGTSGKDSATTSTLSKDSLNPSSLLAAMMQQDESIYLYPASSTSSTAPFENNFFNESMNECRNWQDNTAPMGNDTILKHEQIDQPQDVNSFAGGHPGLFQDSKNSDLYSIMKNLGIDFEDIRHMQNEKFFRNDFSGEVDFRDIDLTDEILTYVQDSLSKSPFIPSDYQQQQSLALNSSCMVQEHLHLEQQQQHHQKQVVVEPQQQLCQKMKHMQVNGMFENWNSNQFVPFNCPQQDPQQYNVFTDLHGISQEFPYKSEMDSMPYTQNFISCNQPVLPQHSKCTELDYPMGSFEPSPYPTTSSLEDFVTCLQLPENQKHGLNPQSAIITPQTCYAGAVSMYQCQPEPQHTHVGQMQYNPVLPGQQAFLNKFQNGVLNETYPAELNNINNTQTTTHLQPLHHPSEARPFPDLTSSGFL
# Outline: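 HepG2 cells stably carrying a 20-DRE firefly luciferase reporter (HG2L7.5c1) treated with compound for 24 hr at 37C. Luciferase read by ONE-Glo luminescence, with CellTiter-Fluor viability read first.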
# [15] = qHTS assay to identify small molecule that activate the aryl hydrocarbon receptor (AhR) signaling pathway - cell viability counter screen (AID 743086);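 note: HepG2 liver cells carrying the AhR DRE luciferase reporter; series mostly up to about 70 µM; nearly all actives have a fitted effect of over 45% in size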
# Outline: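 HepG2-AhR-luc (HG2L7.5c1) cells, 4000/well, were preincubated 5 h at 37C, exposed to compound in qHTS format for 24 hr at 37C, then given CellTiter-Fluor for 30 min; viability was read as fluorescence in the reporter wells.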
# [16] = molecular target: Peroxisome proliferator-activated receptor gamma (Homo sapiens) (UniProt P37231); assay: qHTS assay to identify small molecule agonists of the peroxisome proliferator-activated receptor gamma (PPARg) signaling pathway (AID 743094; active = well fitted activation curve with a large enough effect in the signal ratio in the repeat runs, not every such curve was filed as active; the % refers to the signal ratio)
# Sequence of Peroxisome proliferator-activated receptor gamma (Homo sapiens) (P37231 whole entry, looked up): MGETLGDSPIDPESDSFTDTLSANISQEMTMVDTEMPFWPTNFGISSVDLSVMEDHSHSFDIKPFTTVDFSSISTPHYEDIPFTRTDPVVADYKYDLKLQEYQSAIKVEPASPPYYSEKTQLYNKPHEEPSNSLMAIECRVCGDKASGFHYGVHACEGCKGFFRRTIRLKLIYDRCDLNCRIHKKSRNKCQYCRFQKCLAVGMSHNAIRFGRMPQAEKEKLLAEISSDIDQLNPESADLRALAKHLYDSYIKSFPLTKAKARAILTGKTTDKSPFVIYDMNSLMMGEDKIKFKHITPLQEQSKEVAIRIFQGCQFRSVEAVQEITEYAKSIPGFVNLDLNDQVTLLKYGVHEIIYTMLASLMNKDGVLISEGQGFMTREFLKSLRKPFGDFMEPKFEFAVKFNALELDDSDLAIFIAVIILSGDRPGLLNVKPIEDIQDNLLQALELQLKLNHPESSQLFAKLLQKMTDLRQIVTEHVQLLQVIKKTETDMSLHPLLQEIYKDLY
# Outline: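 GeneBLAzer PPARg UAS-bla HEK293H cells were plated, rested 5 h, then exposed to compounds for 17 h at 37C. Beta-lactamase activity was read by LiveBLAzer B/G FRET substrate fluorescence after 1 h at room temperature.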
# [17] = molecular target: Peroxisome proliferator-activated receptor gamma (Homo sapiens) (UniProt P37231); assay: qHTS assay to identify small molecule antagonists of the peroxisome proliferator-activated receptor gamma (PPARg) signaling pathway (AID 743191; calls by dose curve; note: series mostly up to about 63 µM; nearly all actives have a fitted effect of over 30% in size)
# Outline: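 GeneBLAzer PPARg UAS-bla HEK293H cells carrying a UAS-driven beta-lactamase reporter were plated at 3000 cells/well, preincubated 5 h at 37C, then given compound for 17 h at 37C; LiveBLAzer B/G FRET substrate was read after 1 h at room temperature.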
# [18] = qHTS assay for small molecule activators of the heat shock response signaling pathway - cell viability counter screen (AID 743209); note: nearly all actives have a fitted effect of over 50% in size
# Outline: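 HSE-bla HeLa cells plated overnight, then exposed to Tox21 compounds (23 nL in DMSO) for 5 h at 37 C. After the bla reporter read, CellTiter-Glo was added in the same wells and luminescence read after 30 min at room temperature.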
SMILES,Potency [1],Potency [2],Potency [3],Potency [4],Potency [5],Potency [6],Potency [7],Potency [8],Potency (Aromatase (Homo sapiens)),Potency [9],Potency [10],Potency [11],Potency [12],outcome [13],Potency [14],Potency [15],outcome [16],Potency [17],Potency [18]
O=[Se](O)O,inactive,inactive,inactive,inactive,inactive,inactive,inactive,6.87 µM (active) and inactive,inactive,inactive,inactive,inactive,inactive,inactive,,,,,
C=C1C[C@H]2[C@@H]3C=C(C)C4=CC(=O)CC[C@]4(C)[C@H]3CC[C@]2(C)[C@@]1(OC(C)=O)C(C)=O,inactive,23.7 µM (active) and 15.7 µM (active),inactive,inactive,,inactive,inactive,inactive,inactive,inactive,inactive,17.6 µM (active) and 29.8 µM (active),inactive,inactive,inactive,inactive,inactive,inactive,inactive
CCCCCCOCCOCCO,inactive,inactive,inactive,inactive,,,,inactive,inactive,inactive,inactive,inactive,inactive,inactive,inactive,inactive,,,inactive
C=CCCCCCCCCCC,inactive,inactive,inactive,inactive,,,,inactive,inactive,inactive,inactive,inactive,inactive,inactive,inactive,inactive,inactive,inactive,inactive
CCCCCCCCCCC(CO)CCCCCCCC (stereo unspecified),inactive,inactive,inactive,inactive,,,,inactive,inactive,inactive,inactive,inactive,inactive,inactive,inactive,,inactive,,inactive
c1ccc2c(c1)ccc1cc3c(ccc4ccccc43)cc12,inactive,inactive,inactive,inactive,inactive and 19.3 µM [fluorescent] (active),inactive,,inactive,inactive,inactive,inactive,538 nM (active) and 959 nM (active),inactive,inactive,958 nM (active) and 121 nM (active),inactive,,,inactive
IC(I)I,inactive,inactive,inactive,inactive,,,,inactive,inactive,inactive,inactive,inactive,inactive,inactive,inactive,inactive,,inactive,
Cc1ccc2c(c1)C(=O)OC2=O,inactive,inactive,inactive,inactive,,,,inactive,inactive,inactive,inactive,inactive,inactive,inactive,inactive,inactive,,inactive,
CCC/C=C/C=O,inactive,inactive,inactive,inactive,inactive,inactive,inactive,inactive,inactive,inactive,inactive,inactive,inactive,inactive,inactive,,,,inactive
CC1(C)OC(=O)NC1=O,inactive,inactive,inactive,inactive,,,,inactive,inactive,inactive,inactive,inactive,inactive,inactive,inactive,,,inactive,inactive
O=C(O)COCCN1CCN(C(c2ccccc2)c2ccc(Cl)cc2)CC1 (stereo unspecified),inactive,inactive,inactive,inactive,inactive,inactive,inactive,inactive,,inactive,inactive,,inactive,,,inactive,inactive,inactive,inactive
C1CN(SSN2CCOCC2)CCO1,67.9 µM (active),60.5 µM (active),inactive,inactive,inactive,inactive,inactive,inactive,,61.1 µM (active),inactive,inactive,inactive,,inactive,,,,
C[C@]12CC[C@@H]3c4ccc(O)cc4CC[C@H]3[C@@H]1CC[C@@H]2O,inactive,27.3 µM (active) and 30.6 µM (active),inactive,inactive,,,,inactive,inactive,inactive,inactive,,inactive,inactive,inactive,inactive,,,
CC(=O)[C@@]1(O)CC[C@H]2[C@@H]3C[C@H](C)C4=CC(=O)C=C[C@]4(C)[C@@]3(F)[C@@H](O)C[C@@]21C,inactive,inactive,inactive,inactive,inactive,inactive,,inactive,inactive,inactive,inactive,inactive,inactive,inactive,inactive,inactive,,inactive,
